# Source: PubChem
# A selection: hits, their analogues and other compounds. The true share with any hit is near 4%.
# UGM FP inh: Mtb UDP-galactopyranose mutase inhibition | AID 504406 | purified UGM, fluorescence polarization probe displacement | 0.06% of 320,000 active | inhibition, % at 10 µM; in the data active = inhibition above about 10%, passing the limit was not always enough
# Mtb FBA inh: Mtb fructose-bisphosphate aldolase inhibition. purified M. tuberculosis FBA, fluorescence read-out. 2.3% of 360,000 active. AID 588726. inhibition, % at 1 µM;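 also: 0% = vehicle and 100% = reference inhibitor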
# Rv3671c inh: Rv3671c (M. tuberculosis) protease inhibition; inhibition, % at 5.96 µM; 0.048% of 320,000 active; AID 2606; in the data active = inhibition above about 38%;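 also: extracellular domain of Rv3671c used as enzyme; 0% = enzyme with DMSO and 100% = no enzyme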
# GDH-TPI counter-1: GDH-TPI coupled enzyme inhibition counter-screen; GDH-TPI coupled enzyme counterscreen, NADH absorbance; inhibition, % at 4.8 µM; 1.2% of 360,000 active; in the data active = inhibition above about 30%;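 also: 0% = DMSO wells and 100% = wells lacking the enzyme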
# Mtb bLac sens: beta-lactam sensitization of Mtb H37Rv | M. tuberculosis H37Rv growth with meropenem, percent inhibition | inhibition, % at 25 µM | 0.27% of 330,000 active | AID 434955; call rule not given here;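 also: growth measured after seven days incubation then overnight dye step; 0% = bacteria only wells and 100% = bacteria with antibiotic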
# RecA intein inh: inhibitors of M. tuberculosis RecA intein splicing; inhibition, % (test concentration not listed); cell-free RecA intein splicing, fluorescence; 0.75% of 290,000 active; in the data active = inhibition above about 30%;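 also: 0% = vehicle wells and 100% = reference inhibitor control wells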
# Target sequence (P9WHJ3 whole entry, looked up): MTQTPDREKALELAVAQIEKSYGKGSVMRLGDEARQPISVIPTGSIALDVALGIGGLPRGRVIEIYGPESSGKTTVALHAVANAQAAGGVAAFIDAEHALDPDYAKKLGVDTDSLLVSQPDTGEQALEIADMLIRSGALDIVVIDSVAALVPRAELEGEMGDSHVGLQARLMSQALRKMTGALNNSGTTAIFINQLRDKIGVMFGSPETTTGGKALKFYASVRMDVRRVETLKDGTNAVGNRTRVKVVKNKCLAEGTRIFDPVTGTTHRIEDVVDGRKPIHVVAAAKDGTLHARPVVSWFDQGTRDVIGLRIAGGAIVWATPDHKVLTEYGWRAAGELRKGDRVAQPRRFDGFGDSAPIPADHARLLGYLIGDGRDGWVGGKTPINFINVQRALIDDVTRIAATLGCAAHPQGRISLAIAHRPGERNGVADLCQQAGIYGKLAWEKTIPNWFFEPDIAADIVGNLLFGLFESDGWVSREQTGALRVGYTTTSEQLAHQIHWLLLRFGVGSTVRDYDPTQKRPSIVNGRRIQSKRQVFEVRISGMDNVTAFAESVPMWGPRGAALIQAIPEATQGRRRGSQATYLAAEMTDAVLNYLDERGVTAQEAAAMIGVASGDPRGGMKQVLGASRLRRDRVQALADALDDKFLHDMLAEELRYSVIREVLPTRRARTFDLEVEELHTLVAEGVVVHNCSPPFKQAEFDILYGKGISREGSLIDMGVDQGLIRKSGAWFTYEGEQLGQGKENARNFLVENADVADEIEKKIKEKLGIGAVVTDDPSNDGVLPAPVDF
# Mtb FBA inh conf: Mtb FBA inhibition, confirmed. 78% of 5,600 active. inhibition, % at 1 µM. purified M. tuberculosis FBA, fluorescence read-out. AID 651616. shares compounds with Mtb FBA inh;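 also: 0% = vehicle wells and 100% = reference inhibitor wells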
# GDH-TPI counter-2: GDH-TPI inhibition counter-screen for FBA inhibitors; 81% of 5,600 active; GDH-TPI coupled enzyme counterscreen, fluorescence; shares compounds with Mtb FBA inh; inhibition, % at 1 µM; AID 652141; in the data active = inhibition above about 10%
# GDH-TPI dose: counter-screen for M. tuberculosis FBA inhibitors: GDH-TPI dose response. IC50, µM. shares compounds with Mtb FBA inh. GDH-TPI coupled enzyme assay, fluorescence, artifact counterscreen. AID 652145. 79% of 170 active; call rule not given here
# * hit, by the source's call; i = inactive; ? = inconclusive; . = no result shown; + = active, no number. Rule as the data show it, unless noted: active = inhibition above about 27%; inactive = the rest.
SMILES,UGM FP inh,Mtb FBA inh,Rv3671c inh,GDH-TPI counter-1,Mtb bLac sens,RecA intein inh,Mtb FBA inh conf,GDH-TPI counter-2,others
C#CCSc1nnc(-c2c[nH]c3ccccc23)n1C,1.4,4.0,3.9,12.0,-4.7,0.1,.,.,
CCCNc1c(NS(=O)(=O)c2c(F)c(F)c(F)c(F)c2F)c(=O)oc2ccccc12,1.0,0.8,1.4,10.2,?,2.4,.,.,
Cc1cc(NC(=O)c2cc(-c3cccs3)nc3ccccc23)no1,-0.4,71.1*,-8.5,22.5,-1.5,-1.2,-3.9,-6.8,
Cc1cc(C)cc(NC(=S)Nc2cccc3cnccc23)c1,.,-0.1,.,2.2,.,.,.,.,
CC(O/N=C(\N)c1ccccc1)C(=O)Nc1cccc(C(F)(F)F)c1 (stereo unspecified),-0.9,-1.7,-11.2,-14.7,-2.5,.,.,.,
N#Cc1nc(COc2ccccc2Cl)oc1NCc1ccco1,1.3,-2.3,4.1,-2.5,7.8,1.4,.,.,
Cc1ccc(S(=O)(=O)c2cc3ccccc3nc2N)cc1,0.8,36.4*,-1.1,0.6,-8.8,-2.6,+,193.3*,
c1coc(C2Nc3ccccc3-c3nc4ccccc4n32)c1 (stereo unspecified),2.1,101.3*,-31.2,-2.0,3.8,-0.6,153.0*,120.1*,
CCCc1c(C(=O)N/N=C(\C)c2ccccn2)nnn1-c1nonc1N,.,0.2,.,0.9,.,.,.,.,
O=C(O)CCN1C(=O)C2CCCCC2C1=O (stereo unspecified),1.8,46.2*,5.5,7.3,-3.4,0.8,+,192.9*,
CCOC(=O)Nc1nnc(Cc2ccc(Cl)c(Cl)c2)s1,0.5,102.9*,-1.0,-4.4,1.0,0.8,63.2*,46.7*,
CCC(=O)NCCNc1nc2cc(C)c(C)cc2cc1C#N,0.8,53.0*,-2.9,4.4,-2.5,1.8,5.8,-1.5,
CCCn1nc2cc(C(=O)NCC34CC5CC(CC(C5)C3)C4)ccc2c1OCC,2.1,28.7*,5.7,8.8,98.0,7.5,4.2,-3.3,
CCOC(=O)C(=O)N(C)c1c(CC)nc2c(OCc3cccc(OC)c3)cccn12,.,0.0,.,4.0,.,.,.,.,
C#CCn1c(-c2cccs2)nc2ccccc21,0.2,67.6*,-2.1,10.4,2.5,0.4,61.5*,39.3*,
CCCCCCSc1cc(-c2nc3cnccn3c2NCc2ccccc2)ccc1OC,1.6,17.7,4.9,16.1,59.4,-48.3,.,.,
CS(=O)(=O)c1ccc(-c2cnc3c(NC=O)cc(-c4ccsc4)cn23)cc1,.,28.6*,.,18.6,.,.,166.5*,135.8*,
CCCc1cc(=O)oc2cc(C)cc(OC(C)C(=O)NCCCn3ccnc3)c12 (stereo unspecified),-1.6,75.4*,-3.8,10.2,-6.7,-3.5,175.4*,163.8*,
COc1ccc(-c2nc3nc(N)nn3cc2C)cc1F,-0.3,27.8*,3.5,0.0,-0.1,0.2,82.0*,70.1*,
CC(C(=O)Nc1ncc([N+](=O)[O-])s1)N1C(=O)c2ccccc2S1(=O)=O (stereo unspecified),-1.3,2.9,-1.3,-0.3,-1.2,1.2,.,.,
C/C(=N\NC(=O)c1nnn(-c2nonc2N)c1CN1CCCCC1)c1ccccc1O,-2.0,-2.2,2.3,-2.3,6.5,5.0,.,.,
CCOc1ccc(Cc2onc3c2C(=O)CC(C)(C)C3)cc1OCC,0.3,1.8,0.5,-1.9,-2.6,2.8,.,.,
O=C(CN1C(=O)CCC1=O)Nc1nc(-c2nc3ccccc3s2)cs1,-1.5,33.5*,5.7,-1.9,3.4,2.3,9.9,4.3,
CCCCC[C@@H]1[C@H]2[C@H]3C(=O)N(c4ccccc4)C(=O)[C@H]3CC(=O)[C@H]2[C@H](c2ccccc2)N1S(=O)(=O)c1ccc(C)cc1,.,0.8,.,.,.,.,.,.,
COc1cc(/C=C2\SC(N)=NC2=O)ccc1OCC(=O)Nc1ccc(C)cc1,-0.7,-0.6,-45.9,19.9,14.5,-3.5,.,.,
SMILES,UGM FP inh,Mtb FBA inh,Rv3671c inh,GDH-TPI counter-1,Mtb bLac sens,RecA intein inh,Mtb FBA inh conf,GDH-TPI counter-2,others
O=C(NCc1cccnc1)c1ccc(Cl)c(Cl)c1,-1.4,5.0,-6.6,2.3,-5.3,0.8,.,.,
Cc1ccc(O)c(C(=O)c2cnn(C(=O)c3cccc(S(=O)(=O)N(C)C)c3)c2)c1,.,-1.1,.,6.2,.,.,.,.,
CC(=O)Nc1ccc2nc(-c3ccccc3)cn2c1,-0.7,38.2*,1.3,13.6,-9.3,-0.8,+,183.9*,
Cc1ccc2c(c1)=NC(=O)/C(=C/c1c(O)[nH]c(=O)[nH]c1=O)C=2,0.8,34.8*,-23.2,1.3,-7.3,-24.0,94.6*,65.1*,
COCCn1c(SCC(=O)N2CCCCC2)nc2c(c1=O)SCC2,-1.2,41.1*,-3.9,12.6,-13.9,-0.2,18.3,5.7,GDH-TPI dose=>10
C=C1/C=C(\C)[C@](C)(O)C[C@H](O)CC(=O)[C@H](O)[C@@H](O)[C@H](C)C[C@H](C)OC(=O)/C(C)=C/CC/C=C/[C@@H]2O[C@H]2C[C@H](C)C1,-3.9,.,0.9,.,13.5,.,.,.,
O=S(=O)([N-]c1nc2ccccc2nc1-n1cc[n+](Cc2ccccc2)c1)c1ccc(Br)cc1,2.4,27.0*,-8.2,11.1,-1.5,-10.6,+,178.6*,
Cc1cc(C)cc(OC(C)C(=O)NCCCn2ccnc2)c1 (stereo unspecified),1.0,0.8,6.7,-5.2,-4.9,3.1,.,.,
N=c1c(C(=O)NCc2ccc(F)cc2)cc2c(=O)n3ccccc3nc2n1Cc1cccnc1,2.5,101.9*,2.4,11.0,-2.1,i,151.6*,115.7*,
CS(=O)(=O)Nc1ccc(-c2cnc3cccnn23)cc1,.,6.8,.,14.3,.,.,.,.,
CCc1nc2c(OCc3c(C)noc3C)cccn2c1N(C=O)Cc1ccc(OC)cc1,.,-1.6,.,-3.9,.,.,.,.,
COc1ccccc1-n1nnnc1SCC(=O)NCC1CCCO1 (stereo unspecified),-2.6,2.9,3.2,4.2,-0.4,1.1,.,.,
CN(CCOc1ccc(Cl)cc1)C(=O)c1cc(-c2ccco2)nc2ccccc12,5.9,36.5*,1.8,7.0,-5.2,19.4,173.9*,127.2*,
Cc1cc(N2CCCC2)nc2ccc(NC(=S)NC(C)C)cc12,2.2,30.7*,5.8,17.9,-11.3,-6.3,23.6,15.7*,
CCCCNC(=S)N(CCN(CC)CC)Cc1cc2cc3c(cc2[nH]c1=O)OCO3,-0.9,32.3*,-5.8,32.9*,-3.5,-1.0,15.8,4.5,GDH-TPI dose=4.92*
Nc1ccc2c(S(=O)(=O)O)cccc2c1S(=O)(=O)O,.,52.5*,.,16.8,.,.,75.6*,80.8*,
Cc1nc(CNS(=O)(=O)c2ccc(Br)cc2)cs1,2.8,-1.4,4.3,0.4,?,-1.0,.,.,
CCOc1ccc2nc(NCCCNC(=O)c3cc(OC)c(OC)c(OC)c3)c(C#N)cc2c1,-0.8,2.6,0.0,2.5,-1.4,-1.2,.,.,
COc1ccc2oc(-c3ccncc3)cc(=O)c2c1,.,30.4*,.,5.3,.,.,+,+,
CCOC(=O)C1CCN(C(=O)c2cc3c(ccc4ccccc43)o2)CC1,-1.8,1.4,-1.7,8.6,10.7,2.2,.,.,
